PAFAH1B3 FP inh = PAFAH1B3 enzyme inhibitors, primary screen, biochemical, fluorescence polarization, human | Platelet-activating factor acetylhydrolase IB subunit alpha1 (Homo sapiens), Q15102 | recombinant PAFAH1B3, FP-rhodamine probe | inhibition, % at 3.39 µM | 0.28% of 340,000 active;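 active = inhibition above the screen-wide average of all tested compounds plus 3 SD, cut at about 25% in these data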
PAFAH2 inh = PAFAH2 enzyme inhibitors, primary screen, biochemical, fluorescence polarization, human; AID 492956, 2010; Platelet-activating factor acetylhydrolase 2, cytoplasmic (Homo sapiens), Q99487; recombinant PAFAH2, FP-rhodamine activity probe; inhibition, % at 3.39 µM; 0.99% of 340,000 active;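 active = inhibition above the mean over all tested compounds plus 3 SD, cut at about 30% in these data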;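 also: inhibitors block probe labeling of enzyme so polarization drops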
HTRA1 inhibitor = HTRA1 serine protease inhibitors, primary screen, biochemical, fluorescence polarization, HTS; Q92743; recombinant HTRA1, FP-rhodamine activity-based probe; inhibition, % at 5.96 µM; 0.5% of 340,000 active; AID 504803, 2011; in the data active = inhibition above about 36%
pPAFAH inh = pPAFAH enzyme inhibitors, primary screen, biochemical, fluorescence polarization, human | 1.5% of 330,000 active | inhibition, % at 3.39 µM | recombinant pPAFAH, FP-rhodamine probe fluorescence polarization | Platelet-activating factor acetylhydrolase (Homo sapiens), Q13093;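 active = inhibition above the mean inhibition across the screen plus 3 SD, cut at about 25% in these data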;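 also: inhibitors block binding of the rhodamine activity-based probe so polarization drops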
Target sequence (Q13093 whole entry, looked up): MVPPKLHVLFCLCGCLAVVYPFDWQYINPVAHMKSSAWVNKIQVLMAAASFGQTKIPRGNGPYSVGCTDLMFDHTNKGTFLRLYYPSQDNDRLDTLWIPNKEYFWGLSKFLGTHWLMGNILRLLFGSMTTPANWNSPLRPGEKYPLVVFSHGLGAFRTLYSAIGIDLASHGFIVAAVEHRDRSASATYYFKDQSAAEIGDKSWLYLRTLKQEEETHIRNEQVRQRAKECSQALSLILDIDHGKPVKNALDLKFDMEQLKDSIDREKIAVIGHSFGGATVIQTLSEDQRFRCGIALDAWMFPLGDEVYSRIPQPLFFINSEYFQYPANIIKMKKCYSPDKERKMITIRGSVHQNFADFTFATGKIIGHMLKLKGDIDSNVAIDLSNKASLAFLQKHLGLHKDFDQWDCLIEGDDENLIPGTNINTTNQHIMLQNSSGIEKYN
PAFAH1B2 inh = PAFAH1B2 enzyme inhibitors, primary screen, biochemical, fluorescence polarization, human. inhibition, % at 3.39 µM. recombinant PAFAH1B2, FP-rhodamine activity probe. 1.2% of 340,000 active. Platelet-activating factor acetylhydrolase IB subunit alpha2 (Homo sapiens), P68402. AID 492953, 2010;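 active = inhibition above the mean of all tested compounds plus 3 SD, cut at about 24% in these data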
DAGLB inhibitor = DAGLB lipase inhibitors, primary screen, biochemical, fluorescence, HTS; HEK293T DAGLB membrane lysate, EnzChek fluorogenic substrate; inhibition, % at 5.17 µM; 0.059% of 340,000 active; AID 504411, 2011; in the data active = inhibition above about 34%
A number is an active result; - = inactive; . = not tested or not shown. Hits are enriched below; roughly 2.8% of the tested compounds scored in any of these assays.

SMILES | PAFAH1B3 FP inh | PAFAH2 inh | HTRA1 inhibitor | pPAFAH inh | PAFAH1B2 inh | DAGLB inhibitor
O=C1C=C(Nc2ccc(O)cc2)CC(c2ccco2)C1 (stereo not drawn) | - | - | - | - | - | -
CC(=O)c1cn(-c2ccc(Cl)cc2)c(=O)n(Cc2ccc(F)cc2)c1=O | - | - | - | - | - | -
CC(=O)Nc1ccc(/C=N/NC(=O)c2cc(-c3ccco3)nc3ccccc23)cc1 | - | - | - | - | - | -
Cc1cnc(C(=O)OCC(=O)Nc2ccccc2[N+](=O)[O-])cn1 | - | - | - | - | - | -
Cc1ccc(SC(C)c2nc(-c3cccnc3)no2)cc1 (stereo not drawn) | - | - | - | - | 27 | -
CCOc1ccc(NC(=O)c2cc3n(n2)C(C(F)(F)F)CC(c2ccco2)N3)cc1 (stereo not drawn) | - | - | - | 33 | - | -
CC[C@H](C)[C@H](NC(=O)OCc1ccccc1)C(=O)OCC(=O)Nc1ccc(N2CCOCC2)cc1 | - | - | - | - | - | -
C=CCn1c(SCC#N)nc2ccccc2c1=O | - | - | - | - | - | -
O=C1C=CC(=C(c2ccc(O)cc2)c2ccc(O)cc2)C=C1 | - | - | - | - | 24.4 | -
COc1ccc(NC(=O)Cc2nnc(SCC(=O)Nc3ccccc3)n2C)cc1 | - | - | - | - | - | -
O=C(COC(=O)c1ccc2c(c1)S(=O)(=O)c1ccccc1C2=O)NC1CC1 | - | - | - | 30 | - | -
CC(=O)NN(O)C1N(C)C(=O)N(Cc2ccccc2)C1(C)C (stereo not drawn) | - | - | - | - | - | -
Cc1c(O)ccc(-c2n[nH]c(C(=O)O)c2-c2nc3ccccc3s2)c1O | - | - | - | - | - | -
O=C(NCCc1ccc(Cl)cc1)C1CCC(=O)N1C1CCCC1 (stereo not drawn) | - | - | - | - | 56 | -
COc1ccc(-c2nnc(C)c3nocc23)cc1 | - | - | - | 24.6 | - | -
COc1ccc(C=NNc2ccc([N+](=O)[O-])cc2S(=O)(=O)Nc2ccccc2C(=O)O)cc1OC | - | - | - | 33 | - | -
C=C1CCC[C@]2(C)C[C@H]3OC(=O)C(CN4CCCCC4CO)[C@H]3CC12 (stereo partly drawn) | - | 44 | - | - | 36 | -
O=C(CCCOc1ccccc1)N1CCN(S(=O)(=O)c2ccc(Cl)cc2)CC1 | - | - | - | - | 29.5 | -
COc1ccc(C(=O)C(=NN)c2ccccc2)cc1 | . | . | - | . | . | -
N#CCCN(C(=O)COC(=O)Cc1ccc(Br)cc1)c1ccccc1 | - | - | - | - | 27 | -
O=C(Cc1ccc(Cl)cc1)NNC(=S)NC(=O)c1cccs1 | - | - | - | - | - | -
O=C(COC(=O)c1ccc(S(=O)(=O)N2CCCCCC2)cc1)NCc1ccc(F)cc1 | - | - | - | . | - | -
COc1ccc(Cl)cc1NS(=O)(=O)c1ccc(S(=O)(=O)N2CCCC2)cc1 | - | - | - | - | 25.1 | -
O=c1[nH]nc(CNc2ccc(OC(F)(F)F)cc2)c2ccccc12 | - | - | - | - | - | -
CC1CCC(NC(=O)CN2C(=O)c3cccnc3Oc3ccc(Cl)cc32)CC1 (stereo not drawn) | - | - | - | - | - | -
SMILES | PAFAH1B3 FP inh | PAFAH2 inh | HTRA1 inhibitor | pPAFAH inh | PAFAH1B2 inh | DAGLB inhibitor
CC12CCC(=O)N1C(C(=O)Nc1nc3ccccc3s1)CS2 (stereo not drawn) | - | - | - | - | - | -
CC(C)C(=O)NN(C(=O)c1ccccc1)c1ccccc1 | - | - | - | - | - | -
S=C(NC1CC2CCC1C2)N1CCN(c2cccc(Cl)c2)CC1 (stereo not drawn) | - | - | - | - | - | -
COc1ccc(N2C(=O)C(C)(C)C2c2c(O)ccc3ccccc23)cc1 (stereo not drawn) | - | - | - | - | - | -
CCCCc1n[nH]c(=S)n1Cc1ccc(Cl)cc1 | - | - | - | - | 27 | -
CC(C)CSc1nc2c(c(=O)[nH]c(=O)n2C)n1CCc1ccccc1 | - | - | - | - | - | -
Cc1noc(C)c1CSc1ccccc1C(=O)O | - | - | - | - | - | -
COc1cc(CNC(=O)CCCCCCC(C)C)ccc1O | - | - | - | 25.8 | - | -
COc1ccccc1CNC(=O)C(=O)NCC1CCCN1S(=O)(=O)c1cc(C)ccc1C (stereo not drawn) | . | . | - | . | . | -
CN(c1ccc(OCC(=O)OCC(=O)Nc2ccccc2)cc1)S(=O)(=O)c1ccc(F)cc1 | - | - | - | - | - | -
O=c1oc2c(-c3cccc(F)c3)cc(O)cc2s1 | - | - | - | 27 | - | -
Cc1ccc(CSC2=Nc3sccc3C3=NC(=O)CN23)cc1 | - | - | - | 27 | - | -
Sc1ccccc1N=Cc1cccs1 | . | . | - | . | . | -
O=C(c1ccccc1)c1coc2c1C(=O)c1ccccc1C2=O | 29 | 48 | - | - | - | -
CCN(CC)CCNC(=O)C(=O)NCC1OCCN1S(=O)(=O)c1cccs1 (stereo not drawn) | - | - | - | - | - | -
Cc1cc(C(=O)C(C(c2ccccc2)N2CCOCC2)N2CCOCC2)ccc1Cl (stereo not drawn) | - | - | - | . | - | -
O=C(CSCc1ccc(Cl)cc1)NN=C1CCCCCC1 | - | - | - | - | - | -
CC(=O)N1CCN(c2ccc(NC(=O)c3ccc(F)cc3)cc2)CC1 | - | - | - | . | - | -
O=C(O)c1cc(O)ccc1O | - | - | - | . | - | -
CCCn1cnc2cc(NCc3ccc(Br)cc3)ccc21 | - | - | - | - | 37 | -
O=C(O)c1cc(-c2ccco2)nc2cc3ccccc3cc12 | - | - | - | 25 | - | -
COc1ccc(OCC(=O)OCC(=O)Nc2cc(S(=O)(=O)N3CCOCC3)ccc2Cl)cc1 | - | - | - | 29.1 | - | -
O=C(Cc1cccs1)N/N=C/C=C/c1ccco1 | - | - | - | 25 | - | -
O=C(NNC(=O)c1ccccc1O)c1cc2ccccc2o1 | - | - | - | 26 | - | -
CCc1cccc2c(/C=N/NC(=O)c3cccc(S(=O)(=O)Nc4ccccc4Cl)c3)c[nH]c12 | 31 | - | - | 27 | 26 | -
CCN(CC)c1ccc(/C=N/NC(=O)c2nnn(-c3nonc3N)c2C(C)C)c(O)c1 | - | - | - | 28 | - | -
